Screens (PubChem BioAssay)
CYP2C19 inh: blockers of cytochrome P450 2C19 activity – biochemical, luminescence, ADME assay, primary screen; P33261; CYP2C19 Supersomes, luciferin-H EGE luminescence, 30 min; inhibition, % at 5 µM; 96,000 compounds, 21% hits;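 active means CYP2C19 inhibition above a set limit at 5 µM in the primary screen, cut at about 50% in these data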
CYP2C9 inh: blockers of cytochrome P450 2C9 activity – biochemical, luminescence, ADME assay, primary screen; CYP2C9 Supersomes, luciferin-H conversion; 96,000 compounds, 20% hits; inhibition, % at 5 µM; P11712;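 active means blocking of liver enzyme CYP2C9 beyond about 50% at 5 µM, limit read from the data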
Target sequence (P11712 whole entry, looked up): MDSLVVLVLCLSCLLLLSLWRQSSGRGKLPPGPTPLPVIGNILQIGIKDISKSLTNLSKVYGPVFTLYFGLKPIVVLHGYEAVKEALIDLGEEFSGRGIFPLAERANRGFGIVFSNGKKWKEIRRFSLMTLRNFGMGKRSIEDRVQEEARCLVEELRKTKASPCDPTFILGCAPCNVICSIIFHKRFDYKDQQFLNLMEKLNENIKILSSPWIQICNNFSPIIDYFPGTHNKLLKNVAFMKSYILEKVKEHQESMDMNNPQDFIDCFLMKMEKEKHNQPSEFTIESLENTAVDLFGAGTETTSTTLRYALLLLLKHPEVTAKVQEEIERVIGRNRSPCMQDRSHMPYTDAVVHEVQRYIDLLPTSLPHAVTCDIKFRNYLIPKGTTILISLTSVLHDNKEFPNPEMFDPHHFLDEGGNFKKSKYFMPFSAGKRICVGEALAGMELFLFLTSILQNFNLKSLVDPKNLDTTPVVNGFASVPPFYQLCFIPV
Cav3 T inh: Cav3.2 calcium influx blockers – cell-based, Fluo-4 calcium fluorescence, FDSS, MLSMR library, primary screen. Cav3.2-expressing cells; stronger effect = lower value. B-score at 10 µM. 100,000 compounds, 4% hits. AID 449739, 2010;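 active means single-dose well whose peak fluorescence ratio is a statistical outlier from its plate by either plate-standardised score or position-corrected B-score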
CYP2C19 act: human CYP2C19 activators, primary screen, biochemical, luminescence | activation factor at 5 µM | 96,000 tested, under 10 active | Cytochrome P450 2C19 (Homo sapiens), P33261 | recombinant CYP2C19, luciferin-H EGE luminescence; stronger effect = higher value; 0 = fully inhibited enzyme, 1 = untreated enzyme;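 active means activation factor of at least 2 at 5 µM in the primary screen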
CYP2C9 activ: human CYP2C9 activators, primary screen, biochemical, luminescence; Cytochrome P450 2C9 (Homo sapiens), P11712; 96,000 compounds, 1.4% hits; activation factor at 5 µM; recombinant CYP2C9, luciferin-H conversion; stronger effect = higher value; factor 1 = untreated enzyme, 0 = blocked;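 active means activation factor of 2 or more for CYP2C9 at a 5 µM dose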
A number is an active result; – = inactive; · = not tested or not shown. This is a sample that favours compounds with a hit; in the whole collection about 27% have one here.

SMILES	CYP2C19 inh	CYP2C9 inh	Cav3 T inh	CYP2C19 act	CYP2C9 activ
CCOc1ccc(C(F)(F)F)cc1NC(=O)c1ccc(OC)c([N+](=O)[O-])c1	–	–	–	–	–
Cc1ccccc1Nc1nc(N)nc(COC(=O)c2cccn2C)n1	–	–	–	–	–
CCOC(=O)Cn1c(=O)oc2cc(S(=O)(=O)N3CCc4ccccc43)ccc21	67	74	·	–	–
Cc1ccc(C)c(OCCCC(=O)O)c1	–	–	–	–	–
Cc1nnc(NC(=O)CSc2nnc(CNC(=O)c3ccccc3)n2-c2ccccc2)s1	–	–	–	–	–
CCOC(=O)COc1ccc(S(=O)(=O)c2ccc(OCC(=O)OCC)cc2)cc1	–	–	-6.05	–	–
Cc1ccccc1-c1nc(CN2CCC(C(=O)NCc3cccs3)CC2)c(C)o1	–	–	–	–	–
O=C(NN1C(=O)c2ccccc2NC1c1ccccc1OCc1ccccc1)c1ccncc1 (centres undefined)	–	–	–	–	–
CCOc1ccccc1NS(=O)(=O)c1ccc(Br)s1	95	–	–	–	–
CCN(C1CCCCC1)S(=O)(=O)c1ccc(S(=O)(=O)N(CC(=O)Nc2ccccc2)C2CC2)cc1	–	68.3	–	–	–
COc1ccc(-n2nccc2-c2nn(-c3cccc(OC)c3)c(=O)n(C)c2=O)cc1	89	62	–	–	–
O=C(CCc1ccc(S(=O)(=O)NCCc2ccccc2)cc1)NCc1ccco1	·	·	–	·	·
CCN(CC)c1ccc2cc(C(C)=O)c(=O)oc2c1	–	–	-10.3	–	–
CC(=O)c1ccc(N2CCN(c3ccc(S(=O)(=O)N4CCN(C)CC4)cn3)CC2)cc1	–	–	–	–	–
Cc1sc2nc(CN3CCOCC3)nc(NS(=O)(=O)c3ccccc3)c2c1C	–	–	–	–	–
COc1ccc2c(c1)nc(SCC(=O)C(C)(C)C)n2C	–	–	–	–	–
CCc1ccc(C2CC(=O)NC(SCC(=O)OC(C)C)=C2C#N)cc1 (centres undefined)	86.7	92.8	-8.43	–	–
O=C(CSc1n[nH]c(-c2ccncc2)n1)NCCc1ccccc1	92	97	–	–	–
CCCOC(=O)c1ccc(NC(=O)CSC2=Nc3ccccc3C3CC=NN23)cc1 (centres undefined)	52	80	–	–	–
CCc1nnc(NC(=O)c2ccncc2)s1	–	–	–	–	–
COc1cccc2c(=O)c(C/C=C(/C)Cl)c(C)[nH]c12	84	–	–	–	–
O=C(COC(=O)C1(c2ccccc2F)CCCC1)N1CCOCC1	–	–	–	–	–
O=C(C1CCN(C2CC(=O)N(c3ccc(Cl)cc3)C2=O)CC1)N1CCOCC1 (centres undefined)	–	–	–	–	–
C/C(=C\C(=O)OCCCCCCCCC(=O)O)C[C@@H]1OC[C@H](C[C@@H]2O[C@H]2[C@@H](C)[C@H](C)O)[C@@H](O)[C@H]1O	·	·	–	·	·
CCNC(=O)CSc1nnc(-c2ccccc2)n1-c1ccc(OCC)cc1	–	60	–	–	–
SMILES	CYP2C19 inh	CYP2C9 inh	Cav3 T inh	CYP2C19 act	CYP2C9 activ
Cn1c(=O)c2c(nc(N3CCCCCC3)n2Cc2cccc3ccccc23)n(C)c1=O	76	90	·	–	–
COCCN(CC(=O)Nc1cccc(C)c1)S(=O)(=O)c1ccc(S(=O)(=O)N2CCCC2)cc1	–	61.0	–	–	–
O=C(CSc1nnc(-c2ccccc2)n1-c1ccccc1)N1c2ccccc2Sc2ccccc21	–	–	·	–	–
O=C(OCC#CCSc1nnc(-c2ccccc2)o1)c1cccs1	–	–	–	–	–
COCCNC(=O)c1c[nH]n2c(=O)cc(C3CCN(C(=O)OC(C)(C)C)CC3)nc12	–	62	–	–	–
CCn1c(SCc2nc3ccccc3nc2C)nnc1-c1cccs1	93	–	–	–	–
Cc1cccc(C(=O)NC2CCN(CC(=O)N3CCOCC3)CC2)c1	–	–	–	–	–
COc1ccc(-c2nc(-c3ccccc3OC)no2)cc1OC	61	–	–	–	–
Cc1ccccc1NS(=O)(=O)c1cc(C(=O)Nc2cccc(N(C)S(C)(=O)=O)c2)ccc1C	–	78	–	–	–
Cc1ccc(-c2cc(C(F)F)n3ncc(C(=O)Nc4c(C)nn(Cc5c(Cl)cccc5Cl)c4C)c3n2)cc1	–	90.9	–	–	–
O=C(Nc1ccccc1)OC(CN1CCCCC1)C(F)(F)F (centres undefined)	–	–	–	–	–
Cc1ccc(NC(=S)N2CCN(C3CCCCC3)CC2)cc1	–	–	–	–	–
CN(c1cccc(NC(=O)c2ccc(Cl)c(S(=O)(=O)Nc3ccccc3)c2)c1)S(C)(=O)=O	85	97	–	–	–
C[C@@H](C(=O)Nc1ccc2ccccc2c1)[C@H]1C[C@]1(C)[C@H](NC(=O)c1cccnc1)c1ccccc1	·	·	–	·	·
NC(=O)c1cc(Cc2ccccc2)sc1NC(=O)c1ccco1	–	56	–	–	–
COc1ccc([C@H]2C=C3CN(C(=O)OC(C)(C)C)S(=O)(=O)[C@H]3C[C@H]2OC(=O)c2cccs2)cc1	·	·	–	·	·
CC(C)C(C(=O)Nc1ccc2c(c1)OCO2)N1C(=O)c2ccccc2C1=O (centres undefined)	–	52.4	–	–	–
CS(=O)(=O)Nc1ccc(C(=O)NCCSCc2ccco2)cc1	–	–	–	–	–
CC12/C(=N/O)C3C4CC5C3/C(=N/O)C1C5C42 (centres undefined)	–	–	–	–	–
Cc1nc2cc(-c3cccc(Cl)c3)nn2c(N2CCN(C(=O)c3ccco3)CC2)c1C	73	86	·	–	–
CCc1nc(SCC(=O)Nc2ccccc2C(=O)OC)n[nH]1	–	–	–	–	–
CN1C=CC2=C(C#N)C(N)C(C#N)(C#N)C(c3ccccc3)C2C1 (centres undefined)	–	–	·	–	–
CCN(CC)C(=S)SCC(=O)c1ccc(F)cc1	–	–	–	–	–
CCCOc1ccc(/C=C/C(=O)Nc2ccc([N+](=O)[O-])cc2)cc1	–	58.6	–	–	–
COc1ccc(-c2cn(-c3ccc(C)cc3)c(=O)n2CC(=O)Nc2cccc(F)c2)cc1	–	–	-5	–	–
SMILES	CYP2C19 inh	CYP2C9 inh	Cav3 T inh	CYP2C19 act	CYP2C9 activ
O=S(=O)(c1ccc(Cl)cc1)c1ccccn1	–	–	–	–	2.1
CCOC(=O)c1cc(C)n(Cc2ccccc2)c1C	65	50	–	–	–
COc1ccc(CCNC(=S)Nc2cccc(C)c2)cc1	65	–	–	–	–
Nc1c(C(=O)Nc2ccc3c(c2)OCCO3)nnn1CCc1ccccc1	57.3	79.4	–	–	–
COC(=O)c1ccccc1N1C(=O)[C@@H]2C(c3ccc(Br)cc3)=NO[C@@H]2C1=O	99.3	–	–	–	–
Cc1cc(C)cc(Oc2ccccc2/C=C\C(=O)O)c1	–	–	–	–	–
COC(=O)c1ccc(/C=C(\C#N)c2nc3ccccc3s2)cc1	–	–	–	–	–
CN(Cc1ccco1)C(=O)Cn1c(=O)oc2cc(S(=O)(=O)NCc3ccccc3)ccc21	98	–	·	–	–
CCC(=O)Nc1ccc(Cl)c(NC(=O)C(C)C)c1	–	–	–	–	–
CC(C)NC(=O)c1onc(CSc2ccncc2)c1C(=O)NC(C)C	·	·	–	·	·
CCOC(=O)Cc1csc(NC(=O)c2ccc3c(c2)OCO3)n1	–	–	–	–	–
